Measured values published in PubChem BioAssay (EPA / NIEHS).
Results filed as inconclusive are left out. The source made the active and inactive calls. The calls were made as follows, unless noted: active = hit-call score of the fitted dose curve at least 0.9, where 1 is the maximum; inactive = score below 0.9.

Columns and labels:
[1] = read-out: Monokine induced gamma interferon (MIG), CXCL9 (gene 4283); assay: BSK_3C_MIG: BioMAP Diversity Plus: 3C Assay for Monokine induced gamma interferon (MIG) Biomarker Activity (AID 2283021); details: primary human endothelial cells (HUVEC); actives raise or lower the signal
Method in brief: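 After 24 h of treatment, human umbilical vein endothelial cultures (3C system) had their MIG biomarker level determined by ELISA, with DMSO serving as negative control.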

[2] = molecular target: human Vitamin D Receptor (VDR), VDR (gene 7421) (UniProt P11473); assay: ATG_VDR_TRANS: Attagene TRANS-FACTORIAL HepG2 Assay for human Vitamin D Receptor (VDR) (AID 2283022; active = hit-call score of the fitted dose curve at least 0.9, where 1 is the maximum)
Method in brief: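 HepG2 cells were transiently transfected with multiple GAL4-UAS reporter units, so signal reflects exogenous chimeric receptor-Gal4 activity. After 24 h compound exposure, reporter mRNA was measured by RT-PCR, fluorescent labelling and capillary electrophoresis, fitted for gain of signal versus DMSO.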

[3] = BSK_3C_SRB: Viability Assessment in the BioMAP Diversity Plus: 3C Assay (AID 2283023); details: primary human endothelial cells (HUVEC);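 also: fitted both ways against DMSO so a hit may be signal rise or drop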
Method in brief: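 Primary human umbilical vein endothelial cells in the 3C system were read 24 h after compound dosing. Total protein was stained with 0.1% sulforhodamine B after 10% TCA fixation and read at 560 nm, with bidirectional fitting against DMSO as baseline.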

[4] = read-out: Matrix Metallopeptidase 1 (MMP1), MMP1 (gene 4312); assay: BSK_BE3C_MMP1: BioMAP Diversity Plus: BE3C Assay for Matrix Metallopeptidase 1 (MMP1) Biomarker Activity (AID 2283024); details: primary human bronchial epithelial cells; actives raise or lower the signal
Method in brief: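 Dose cells, wait 24 h, run MMP1 ELISA; cells are human bronchial epithelial primaries. Both increases and decreases relative to DMSO counted.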

[5] = BSK_3C_Vis: BioMAP Diversity Plus: 3C Assay for Morphology Visualization (AID 2283025); details: primary human endothelial cells (HUVEC);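 also: fitted both ways so gain or loss versus DMSO counts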;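 as to AC50: light microscopy image of cell morphology used as background control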
Method in brief: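 Endothelial cells from human umbilical vein were treated with test chemicals for 24 h and inspected by light microscopy for changes in cell conformation.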

[6] = read-out: Pselectin, SELP (gene 6403); assay: BSK_4H_Pselectin: BioMAP Diversity Plus: 4H Assay for Pselectin Biomarker Activity (AID 2283026); details: primary human endothelial cells (HUVEC); actives raise or lower the signal
Method in brief: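 Human vascular endothelium from umbilical vein; P-selectin measured by ELISA at 24 h post-dose, with cytotoxicity checked by sulforhodamine B total-protein staining in parallel cultures (0.1% SRB after 10% TCA fixation, read at 560 nm).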

[7] = BSK_4H_SRB: Viability Assessment in the BioMAP Diversity Plus: 4H Assay (AID 2283027); details: primary human endothelial cells (HUVEC);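 also: cells exposed to compound for 24 h before staining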;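 as to AC50: curves fitted both ways versus DMSO so AC50 may be loss or gain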
Method in brief: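 Human umbilical vein endothelial cells were dosed with chemical and, after 24 h, fixed with 10% TCA, stained with 0.1% sulforhodamine B, and read at 560 nm to give total protein as a cytotoxicity measure. Bidirectional fitting relative to DMSO control.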

[8] = BSK_BE3C_SRB: Viability Assessment in the BioMAP Diversity Plus: BE3C Assay (AID 2283028); details: primary human bronchial epithelial cells;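 as to AC50: fitted both ways so AC50 may mark signal gain or loss versus DMSO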
Method in brief: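 Human primary bronchial epithelial cells were exposed to test chemicals for 24 h. Total protein in parallel cultures was then measured by staining with 0.1% sulforhodamine B after 10% TCA fixation, with absorbance read at 560 nm. Activity was fitted bidirectionally against DMSO.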

[9] = read-out: Thrombomodulin, THBD (gene 7056); assay: BSK_3C_Thrombomodulin: BioMAP Diversity Plus: 3C Assay for Thrombomodulin Biomarker Activity (AID 2283029); details: primary human endothelial cells (HUVEC); actives raise or lower the signal
Method in brief: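 Thrombomodulin ELISA, human primary HUVEC, 24 h post-dose; data fitted in both directions relative to DMSO.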

[10] = read-out: Urokinase-type plasminogen activator receptor (uPAR), PLAUR (gene 5329); assay: BSK_4H_uPAR: BioMAP Diversity Plus: 4H Assay for Urokinase-type plasminogen activator receptor (uPAR) Biomarker Activity (AID 2283030); details: primary human endothelial cells (HUVEC); actives raise or lower the signal
Method in brief: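 Primary human umbilical vein endothelial cells were exposed to chemical for 24 h before cell-surface uPAR was quantified by ELISA. Activity was fitted bidirectionally against the DMSO negative control baseline.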

[11] = read-out: Vascular endothelial growth factor receptor 2 (Homo sapiens) (UniProt P35968); assay: BSK_4H_VEGFRII: BioMAP Diversity Plus: 4H Assay for Vascular endothelial growth factor receptor 2 (VEGFR2) Biomarker Activity (AID 2283031); details: primary human endothelial cells (HUVEC); actives raise or lower the signal
Method in brief: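 Primary human umbilical vein endothelial cells in the BioMAP 4H system were dosed with test chemical, and 24 h later VEGFRII was measured by ELISA. Activity was fitted bidirectionally against DMSO as negative control and baseline.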

[12] = read-out: Human Leukocyte Antigen - DR isotype (HLADR), HLA-DRA (gene 3122); assay: BSK_BE3C_HLADR: BioMAP Diversity Plus: BE3C Assay for Human Leukocyte Antigen - DR isotype (HLADR) Biomarker Activity (AID 2283032); details: primary human bronchial epithelial cells; actives raise or lower the signal
Method in brief: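 Signal came from an ELISA for HLA-DR in human bronchial epithelial primary cells harvested 24 h after treatment; gain- and loss-of-signal fitting used DMSO controls as reference.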

[13] = read-out: Interferon-gamma inducible Protein 10 (IP10), CXCL10 (gene 3627); assay: BSK_BE3C_IP10: BioMAP Diversity Plus: BE3C Assay for Interferon-gamma inducible Protein 10 (IP10) Biomarker Activity (AID 2283034); details: primary human bronchial epithelial cells; actives raise or lower the signal
Method in brief: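 Using primary human bronchial epithelial cultures, the assay captures IP-10 by ELISA one day (24 h) after exposure. Parallel SRB staining of total protein flags overt cytotoxicity. Fits run bidirectionally relative to DMSO.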

[14] = read-out: Monokine induced gamma interferon (MIG), CXCL9 (gene 4283); assay: BSK_BE3C_MIG: BioMAP Diversity Plus: BE3C Assay for Monokine induced gamma interferon (MIG) Biomarker Activity (AID 2283035); details: primary human bronchial epithelial cells; actives raise or lower the signal;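 also: MIG protein measured by ELISA in BE3C cultures after 24 h of dosing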
Method in brief: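 ELISA read-out of MIG in human lung bronchial epithelial primary cultures, 24 h post-dosing. Bidirectional curve fit vs DMSO baseline.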

[15] = read-out: Transforming growth factor beta 1 (TGFb1), TGFB1 (gene 7040); assay: BSK_BE3C_TGFb1: BioMAP Diversity Plus: BE3C Assay for Transforming growth factor beta 1 (TGFb1) Biomarker Activity (AID 2283036); details: primary human bronchial epithelial cells; actives raise or lower the signal
Method in brief: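 In this human primary bronchial epithelial system, an ELISA quantified TGF-b1 one day after dosing. Endpoint changes in either direction were fitted relative to DMSO.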

[16] = read-out: Plasminogen activator inhibitor-1 (PAI1), SERPINE1 (gene 5054); assay: BSK_BE3C_PAI1: BioMAP Diversity Plus: BE3C Assay for Plasminogen activator inhibitor-1 (PAI1) Biomarker Activity (AID 2283037); details: primary human bronchial epithelial cells; actives raise or lower the signal
Method in brief: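 PAI-1 biomarker levels in treated human bronchial epithelial cells are determined by ELISA at 24 h. Both increases and decreases relative to DMSO are fitted.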

[17] = read-out: urokinase plasminogen activator (uPA), PLAU (gene 5328); assay: BSK_BE3C_uPA: BioMAP Diversity Plus: BE3C Assay for urokinase plasminogen activator (uPA) Biomarker Activity (AID 2283038); details: primary human bronchial epithelial cells; actives raise or lower the signal;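 also: uPA protein level quantified by ELISA in cell cultures; uPA read one day after compound addition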
Method in brief: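 Human primary bronchial epithelial cells were exposed to chemical for 24 h, then uPA levels were measured by ELISA. Responses were fitted bidirectionally against DMSO as negative control and baseline. Parallel SRB staining of total protein gauged overt cytotoxicity.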

[18] = read-out: Urokinase-type plasminogen activator receptor (uPAR), PLAUR (gene 5329); assay: BSK_BE3C_uPAR: BioMAP Diversity Plus: BE3C Assay for Urokinase-type plasminogen activator receptor (uPAR) Biomarker Activity (AID 2283039); details: primary human bronchial epithelial cells; actives raise or lower the signal
Method in brief: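 A uPAR ELISA serves as the readout, taken 24 h after treating primary human bronchial epithelial cells. Responses in either direction are fitted against DMSO, which defines baseline activity.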

[19] = read-out: Interleukin-6 (IL6), IL6 (gene 3569); assay: BSK_CASM3C_IL6: BioMAP Diversity Plus: CASM3C Assay for Interleukin-6 (IL6) Biomarker Activity for (AID 2283040); details: primary human coronary artery smooth muscle cells; actives raise or lower the signal
[20] = read-out: Vascular cell adhesion molecule 1 (VCAM1), VCAM1 (gene 7412); assay: BSK_4H_VCAM1: BioMAP Diversity Plus: 4H Assay for Vascular cell adhesion molecule 1 (VCAM1) Biomarker Activity (AID 2283033); details: primary human endothelial cells (HUVEC); actives raise or lower the signal;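 also: cell-surface VCAM-1 protein measured by ELISA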
Method in brief: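 Endpoint derived from bidirectional fitting against DMSO controls of VCAM-1 ELISA signal in umbilical vein endothelial cells sampled at 24 h following treatment.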

Measured: AC50

Sequence of human Vitamin D Receptor (VDR), VDR (gene 7421) (P11473 whole entry, looked up, the tested form may be a part): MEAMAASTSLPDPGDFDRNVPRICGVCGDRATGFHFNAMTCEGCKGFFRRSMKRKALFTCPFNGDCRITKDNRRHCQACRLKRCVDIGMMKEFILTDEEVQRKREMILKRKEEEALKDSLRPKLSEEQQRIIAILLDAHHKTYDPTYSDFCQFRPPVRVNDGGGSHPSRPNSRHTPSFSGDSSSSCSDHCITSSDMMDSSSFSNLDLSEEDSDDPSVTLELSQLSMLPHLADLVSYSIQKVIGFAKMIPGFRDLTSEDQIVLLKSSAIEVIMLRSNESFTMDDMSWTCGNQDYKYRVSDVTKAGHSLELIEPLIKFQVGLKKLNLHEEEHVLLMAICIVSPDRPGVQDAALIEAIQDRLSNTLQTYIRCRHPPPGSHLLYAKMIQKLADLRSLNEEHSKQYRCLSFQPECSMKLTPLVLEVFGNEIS

COC(=O)N(C(=O)N1CO[C@@]2(C(=O)OC)Cc3cc(Cl)ccc3C2=N1)c1ccc(OC(F)(F)F)cc1
active: [3] 3.97 µM | [6] 5.19 µM | [7] 7.13 µM | [8] 5.81 µM | [12] 13.8 µM | [13] 11 µM
inactive: [1] | [2] | [4] | [5] | [9] | [10] | [11] | [14] | [15] | [16] | [17] | [18] | [19]

CNC(=O)Oc1cccc2ccccc12
inactive: [1] | [2] | [4] | [7] | [8] | [9] | [10] | [11] | [12] | [13] | [14] | [15] | [16] | [17] | [18] | [19]
active: [3] 12.4 µM | [5] 13.7 µM | [6] 16.7 µM

Cn1c(-c2ccccc2)cc(-c2ccccc2)[n+]1C
active: [5] 9.8 µM | [7] 1.65 µM | [12] 3.97 µM | [13] 16.5 µM
inactive: [1] | [2] | [3] | [4] | [6] | [8] | [9] | [10] | [11] | [20] | [14] | [15] | [16] | [17] | [18] | [19]

Clc1nc(Cl)nc(Nc2ccccc2Cl)n1
inactive: [1] | [2] | [3] | [5] | [6] | [7] | [8] | [9] | [10] | [11] | [12] | [20] | [13] | [14] | [15] | [16] | [19]
active: [18] 0.293 µM

CS(=O)(=O)c1cc(C(F)(F)F)ccc1C(=O)c1cnoc1C1CC1
active: [13] 4.13 µM
inactive: [1] | [2] | [3] | [4] | [5] | [6] | [7] | [8] | [9] | [10] | [11] | [12] | [14] | [15] | [16] | [18] | [19]

Nc1c(Cl)c(Cl)nc(C(=O)O)c1Cl
inactive: [1] | [3] | [4] | [5] | [6] | [7] | [8] | [9] | [10] | [11] | [12] | [20] | [13] | [14] | [15] | [16] | [17] | [18] | [19]

COC(=O)NC(=S)Nc1ccccc1NC(=S)NC(=O)OC
active: [9] 10.8 µM | [18] 1.46 µM
inactive: [1] | [2] | [3] | [5] | [6] | [7] | [8] | [10] | [11] | [12] | [13] | [14] | [15] | [16] | [17] | [19]

CC1(C)CON(Cc2ccccc2Cl)C1=O
inactive: [1] | [2] | [3] | [4] | [5] | [6] | [7] | [8] | [9] | [10] | [11] | [12] | [13] | [14] | [16] | [18] | [19]
active: [15] 37.2 µM

CC(C)Nc1nc(Cl)nc(NC(C)C)n1
inactive: [1] | [2] | [3] | [4] | [5] | [6] | [7] | [8] | [9] | [10] | [11] | [12] | [13] | [14] | [15] | [16] | [18] | [19]

CCNP(=S)(OC)O/C(C)=C/C(=O)OC(C)C (stereo unspecified)
inactive: [1] | [3] | [5] | [6] | [7] | [8] | [9] | [10] | [11] | [12] | [20] | [13] | [14] | [15] | [16] | [17] | [18] | [19]

Nc1cnn(-c2ccccc2)c(=O)c1Cl
active: [5] 39 µM
inactive: [1] | [3] | [6] | [7] | [8] | [9] | [10] | [11] | [12] | [13] | [14] | [15] | [16] | [17] | [18] | [19]

CCCCC(O)(Cn1cncn1)c1ccc(Cl)cc1Cl (stereo unspecified)
inactive: [1] | [3] | [5] | [6] | [8] | [9] | [10] | [11] | [14] | [15] | [16] | [18] | [19]
active: [7] 14.3 µM | [12] 16 µM | [13] 26.8 µM

O=C(O)c1c(Cl)ccc2cc(Cl)cnc12
inactive: [1] | [3] | [5] | [6] | [7] | [8] | [9] | [10] | [11] | [12] | [20] | [13] | [14] | [15] | [16] | [18] | [19]

CO/N=C(/C1=NOCCO1)c1ccccc1Oc1ncnc(Oc2ccccc2Cl)c1F
inactive: [1] | [6] | [8] | [9] | [11] | [13] | [14] | [15] | [16] | [18] | [19]
active: [3] 13.4 µM | [5] 20 µM | [7] 8.6 µM | [10] 15.5 µM | [12] 11.1 µM
